# The list is not random: actives were taken first. Their share in the collection is about 1.2%.
# RGS8-Gao = RGS8-Galphao binding modulators, primary screen, biochemical, multiplexed bead flow cytometry; Guanine nucleotide-binding protein G(o) subunit alpha (Homo sapiens), P09471; actives lie on both sides; response (percent of control binding), % at 10 µM; hit rate 0.34% among 220,000; in the data active means response below about 60% or above about 140%; inactive means in between;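 further: Galphao activated as the GDP aluminium fluoride complex binding bead-coupled RGS8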
# Target sequence (P09471 whole entry, looked up): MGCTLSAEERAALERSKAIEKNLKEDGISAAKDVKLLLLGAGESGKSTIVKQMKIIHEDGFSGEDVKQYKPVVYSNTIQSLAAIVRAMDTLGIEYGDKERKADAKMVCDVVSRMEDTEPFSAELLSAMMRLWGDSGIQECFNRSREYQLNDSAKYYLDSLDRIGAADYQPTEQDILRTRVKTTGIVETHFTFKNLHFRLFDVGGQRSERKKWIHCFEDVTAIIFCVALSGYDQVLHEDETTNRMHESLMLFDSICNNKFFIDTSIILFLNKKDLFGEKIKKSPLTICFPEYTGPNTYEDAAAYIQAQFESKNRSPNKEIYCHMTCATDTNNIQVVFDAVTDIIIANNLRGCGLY
# GSH fluor = compound fluorescence on glutathione beads, profiling panel, artefact control, biophysical, 488/530 nm, flow cytometry; GSH beads flow cytometry, compound fluorescence 488/530 nm; active compounds read high; fluorescence (KMESF) at 10 µM; hit rate 0.25% among 190,000; in the data active means fluorescence above about 89;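 further: glutathione beads carrying GST-tagged Bcl family fusion proteins plus one bare bead set; values are compound well signal with DMSO vehicle wells as background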
# RGS4-Gao reg = modulators of RGS4 binding to Galphao, primary screen, biochemical, multiplexed bead flow cytometry | Guanine nucleotide-binding protein G(o) subunit alpha (Homo sapiens), P09471 | actives lie on both sides | binding response (% of control), % at 10 µM | hit rate 0.33% among 220,000 | AID 1415, 2008; in the data active means binding response below about 49% or above about 150%; inactive means in between;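 further: fluorescent Galphao activated with aluminum fluoride binding bead-coupled RGS4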
# RGS7-Gao reg = RGS7-Galphao binding modulators, primary screen, biochemical, multiplexed bead flow cytometry. actives lie on both sides. binding response (% of control), % at 10 µM. hit rate 0.35% among 220,000. AID 1439, 2008; in the data active means binding response below about 49% or above about 150%; inconclusive means no clear call, values can overlap the other calls; inactive means in between;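 further: fluorescent Galphao held in activated GDP-AlF4 state binding bead-coupled RGS7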
# RGS16-Gao = modulators of RGS16 binding to Galphao, primary screen, biochemical, human proteins, multiplexed bead flow cytometry. Regulator of G-protein signaling 16 (Homo sapiens) + Guanine nucleotide-binding protein …. bead-based flow cytometry RGS16-Galphao binding, fluorescence; actives lie on both sides. binding response (% of control), % at 10 µM. hit rate 0.38% among 220,000. AID 1441, 2008;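 further: Galphao activated by GDP with aluminum fluoride before binding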
# Avidin bead fluor = green autofluorescence of compounds with avidin beads – biophysical, 488/530 nm, flow cytometry, artefact control, profiling panel; compound fluorescence 488/530 nm; active compounds read high; fluorescence (KMESF) at 10 µM; hit rate 0.38% among 220,000; in the data active means fluorescence above about 47
# RGS4-Gao HTS = modulators of RGS–Galpha-o binding, primary screen, biochemical, multiplexed beads, flow cytometry, RGS4/7/8/16/19 | shares compounds with RGS16-Gao | multiplexed bead flow cytometry | RGS4–Galpha-o binding response, % at 10 µM | hit rate 99% among 1,600;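 further: fluorescently labeled Galpha-o bound to GDP with aluminium fluoride binding biotinylated RGS beads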
# Avidin counter = disruption of biotin probe capture by avidin, counter-screen for RGS protein interaction modulators, biochemical, flow cytometry, bead-based | inhibition, % at 10 µM | streptavidin beads, fluorescein-biotin binding | AID 1783, 2009 | shares compounds with RGS16-Gao | 1,700 tested, under 10 active;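 active means inhibition above 50%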;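 further: median green fluorescence of gated singlet beads compared with DMSO control wells; 0% = DMSO wells and 100% = complete loss of bead fluorescence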
# RGS8-Gao single = RGS8-Galphao binding modulators, confirmation, biochemical, multiplexed bead flow cytometry, single concentration; hit rate 3% among 1,700; shares compounds with RGS16-Gao; bead-based flow cytometry RGS8-Galphao binding, fluorescence; actives lie on both sides; binding response (% of control), % at 10 µM; in the data active means binding response below about 72% or above about 130%; inactive means in between;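 further: Galphao activated as GDP AlF4 complex before binding bead RGS8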
# RGS7-Gao single = RGS7-Galphao binding modulators, confirmation, biochemical, multiplexed bead flow cytometry, single concentration; shares compounds with RGS16-Gao; bead-based flow cytometry RGS7-Galphao binding; actives lie on both sides; response (percent of control binding), % at 10 µM; hit rate 7.8% among 1,700; in the data active means response below about 75% or above about 130%; inactive means in between;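 further: fluorescent Galphao activated with GDP and aluminum fluoride binding bead-coupled RGS7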
# RGS16-Gao single = modulators of RGS16-Galphao protein binding, confirmation, biochemical, single concentration, multiplexed bead flow cytometry. AID 1838, 2009. hit rate 4% among 1,700. bead-based flow cytometry; actives lie on both sides. response (% of control binding), % at 10 µM. shares compounds with RGS16-Gao; in the data active means response below about 74% or above about 130%; inactive means in between;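 further: Galphao activated as the GDP aluminium fluoride complex binding bead-coupled RGS16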
# RGS4-Gao single = modulators of RGS4-Galphao protein binding, confirmation, biochemical, single concentration, multiplexed bead flow cytometry; actives lie on both sides; binding response (% of control), % at 10 µM; shares compounds with RGS16-Gao; hit rate 4% among 1,700; in the data active means binding response below about 74% or above about 130%; inactive means in between
# RGS19-Gao conf = regulators of RGS19-Galphao binding, confirmation, biochemical, single point, multiplexed bead flow cytometry | response (percent of control binding), % at 10 µM | hit rate 5% among 1,700 | bead-based flow cytometry RGS19-Galphao binding; actives lie on both sides | shares compounds with RGS16-Gao; in the data active means response below about 50% or above about 160%; inactive means in between;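 further: 100% = no compound control and 0% = blank background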
# Target sequence (P09471 whole entry, looked up): as above
# Target sequence (P49795 whole entry, looked up): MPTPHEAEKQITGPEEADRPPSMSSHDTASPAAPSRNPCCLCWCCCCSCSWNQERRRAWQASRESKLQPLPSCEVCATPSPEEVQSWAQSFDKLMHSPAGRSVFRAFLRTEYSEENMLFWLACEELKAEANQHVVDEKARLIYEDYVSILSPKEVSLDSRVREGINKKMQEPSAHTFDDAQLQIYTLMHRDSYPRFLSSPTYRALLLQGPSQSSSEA
# Numbers without * were called inactive; ? = inconclusive; / = no result given; [ ] = remark or other dose. Unless noted, how the calls were made is not given here.
SMILES,RGS8-Gao,GSH fluor,RGS4-Gao reg,RGS7-Gao reg,RGS16-Gao,Avidin bead fluor,RGS4-Gao HTS,Avidin counter,RGS8-Gao single,RGS7-Gao single,RGS16-Gao single,RGS4-Gao single,RGS19-Gao conf
COc1ccc(NC(=S)N2CCNC(=O)C2CC(=O)Nc2cccc(Cl)c2C)cc1 (centres undefined),79,9,95,94,9.7*,8,95*,0,95,95,94,96,92
COc1ccccc1NC(=O)CN(Cc1ccco1)C(=O)c1ccc(Cl)nc1,99,10,96,?,95,13,/,/,/,/,/,/,/
CCN(CC)S(=O)(=O)c1cccc(C(=O)N/N=C/c2ccc(O)c(O)c2O)c1,51*,1,43*,31*,-61,-1,/,1,64*,61*,57*,63*,16*
Cc1c(Cl)cccc1NC(=S)N1CCN(Cc2ccccc2)CC1,126,17,107,110,226,29,/,2,102,106,101,101,93
CC1C(c2ccccc2)N(C)C(c2ccccc2)C(C)C1(O)C#Cc1ccccc1 (centres undefined),103,9,104,102,100,13,/,/,/,/,/,/,/
Cc1ccc(CNC(=O)CNS(=O)(=O)c2ccc3nc(C)sc3c2)cc1,95,10,95,90,90,9,/,/,/,/,/,/,/
Cn1nc(C(=O)Nc2nc(-c3ccc(F)cc3)cs2)ccc1=O,102,/,98,?,100,6,/,/,/,/,/,/,/
COc1cc2c(cc1OC)CN(C(=O)c1sc(-c3cnccn3)nc1C)CC2,99,/,95,?,95,3,/,/,/,/,/,/,/
COc1ccccc1NS(=O)(=O)c1ccc(Cl)c(NC(=O)C(C)N2C(=O)c3ccccc3C2=O)c1 (centres undefined),108,6,96,91,145,11,/,/,/,/,/,/,/
COc1ccc(CCNC(=O)/C(=C/c2cccnc2)NC(=O)c2ccccc2)cc1,127,13,110,108,226*[activator],14,110*,-2,103,107,104,103,92
CCOc1ccc(-c2nnc(-c3ccco3)o2)cc1OCC,96,46,100,95,97,34,/,/,/,/,/,/,/
C#CCNC(=O)C1=C[C@H](C2CCCCC2)[C@@H](CCCO)[C@H](OCC)O1,44*,20,52,38*,41,2,52*,0,99,98,102,100,117
CCCNC(=O)CN(c1cccc(F)c1)S(C)(=O)=O,155*[activator],15,126,117,282,7,126*,2,103,106,103,102,108
COc1ccc(Cn2c(CCC(=O)Nc3ccc(C)cc3)nc3cccnc32)cc1,101,36,156*[activator],111,154,53*,/,0,102,99,95,97,69
COc1ccc(CNC(=O)C2CSC(c3ccc(OC)cc3)N2C(C)=O)cc1 (centres undefined),70,28,106,217*[activator],82,123*,106*,-2,103,104,103,103,106
CCOC(=O)C1=C(C)OC(N)=C(C(=O)OCC)C1c1cccnc1 (centres undefined),74,15,67,62,67,25,/,/,/,/,/,/,/
C=CCN(c1ccccc1C(=O)NCC(=O)O)S(=O)(=O)c1ccccc1C,98,/,99,?,99,3,/,/,/,/,/,/,/
CCOC(=O)N1CCN(CC(=O)Nc2c(C(=O)OC)[nH]c3ccccc23)CC1,98,18,124,175*[activator],103,106*,124*,0,106,99,110,107,100
O=C(c1cc([N+](=O)[O-])ccc1N1CCOCC1)N1CCCC1,65,9,84,86,16*,1,84*,-2,101,98,98,102,97
CCOc1cc(/C=N/O)ccc1OCc1ccc([N+](=O)[O-])cc1,99,11,101,101,98,15,/,/,/,/,/,/,/
COc1ccc(-c2nnn(CCc3nn[nH]n3)n2)cc1OC,102,25,92,95,91,13,/,/,/,/,/,/,/
COc1ccccc1NC(=O)CCC(=O)N/N=C(/C)c1ccc(C)cc1,80,13,90,93,16*,7,90*,2,104,100,104,102,100
O=C(O)Cc1nn(Cc2ccc(Cl)cc2)c(=O)c2ccccc12,103,17,98,100,102,5,/,/,/,/,/,/,/
CCCn1c(SCC(=O)Nc2cc(S(=O)(=O)N(C)C)ccc2OC)n[nH]c1=O,101,13,98,?,96,8,/,/,/,/,/,/,/
CSCC[C@H](NC(=O)COc1ccc(Cl)cc1)c1nc2ccccc2[nH]1,124,18,112,108,203*[activator],14,112*,-3,102,98,98,99,108
C=C(C)c1cccc(C(C)(C)NC(=O)N2CCCCC2CC)c1 (centres undefined),172*[activator],8,142,124,404,7,142*,/,/,/,/,/,/
COc1ccc(C2Oc3ccccc3N2C(C)=O)cc1 (centres undefined),102,15,102,101,100,16,/,/,/,/,/,/,/

# Screening data (PubChem)
